Compounds with a hit are over-represented: about 6.9% of the library has one in this group of screens.
SW480 rereplic – A quantitative high throughput screen for small molecules that induce DNA re-replication in SW480 colon adenocarcinoma cells | 1.8% of 340,000 active | SW480 DNA re-replication, Hoechst DNA content imaging, 48 h | AID 624297, 2012 | Potency, µM (highest dose often 46.1 µM), for the others: at the highest dose re-replication activation, most hits filed as activators; note: potency is the fitted concentration of half-maximal effect; % of control where 0% means no effect; nearly all actives have a fitted effect of over 55% in size
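Per well, 250 cells were exposed to pinned compound for 48 hr. Nuclear DNA was visualised with Hoechst (40 min, 37 C) and total object intensity recorded by fluorescence scanning.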
IL1B secr inh – qHTS for Inhibitors of Inflammasome Signaling: IL-1-beta AlphaLISA Primary Screen; THP-1 LPS/ATP IL-1B secretion, AlphaLISA, 16 h; hits give low values; activity change, % at 57.5 µM; 4.7% of 360,000 active; AID 743279, 2014; in the data active = activity change below about -50%; inconclusive = mostly about -30% to -49%; note: % is set by controls: 0 for no effect and ±100 for the full control effect
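Secreted IL-1B measured by AlphaLISA bead assay after 16 h compound exposure of THP-1 cells; compounds (final up to 57.5 uM) added 1 h before LPS (250 ng/mL) and ATP (1.25 mM) stimulation; lower signal means less secretion.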
Vif-APOBEC3G blk – qHTS for Inhibitors of Vif-A3G Interactions: qHTS. DNA dC->dU-editing enzyme APOBEC-3G (Homo sapiens), Q9HC16. Potency, µM (highest dose often 46.1 µM), for the others: at the top dose activity, negative = active, actives largely listed as inhibitors. 0.076% of 410,000 active. AID 602310, 2012. HeLa A3G-eYFP + Vif (tagged APOBEC3G with the HIV-1 protein that degrades it), YFP fluorescence, overnight; note: potency is the fitted concentration of half-maximal effect; % is set by controls: 0 for no effect and ±100 for the full control effect; nearly all actives have a fitted effect of over 60% in size
Target sequence (Q9HC16 whole entry, looked up): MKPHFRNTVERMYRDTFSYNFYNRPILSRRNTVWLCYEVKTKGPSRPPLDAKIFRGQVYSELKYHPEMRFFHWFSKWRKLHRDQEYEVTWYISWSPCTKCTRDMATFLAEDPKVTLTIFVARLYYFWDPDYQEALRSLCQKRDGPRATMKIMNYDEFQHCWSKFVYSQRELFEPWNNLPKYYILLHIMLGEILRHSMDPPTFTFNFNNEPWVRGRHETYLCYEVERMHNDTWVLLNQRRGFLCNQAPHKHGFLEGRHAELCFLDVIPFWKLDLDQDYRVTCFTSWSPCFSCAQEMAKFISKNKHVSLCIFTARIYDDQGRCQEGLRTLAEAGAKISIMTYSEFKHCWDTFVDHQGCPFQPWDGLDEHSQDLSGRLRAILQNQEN
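HeLa cells stably expressing Vif and C-terminally eYFP-tagged A3G, seeded overnight at 37 deg C, then exposed to compound by pintool overnight at 37 deg C. Rise in yellow fluorescence (Ex 488/Em 500-530, Acumen) marks blocked Vif-driven A3G degradation.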
Vif-APOBEC3F blk – qHTS for Inhibitors of Vif-A3F Interactions: qHTS; HeLa A3F-eYFP + Vif (tagged APOBEC3F with the HIV-1 protein that degrades it), YFP fluorescence increase; Potency, µM (top dose mostly 46.1 µM), inactives show at the top dose activity, negative = active; 0.2% of 390,000 active; note: potency is the fitted concentration of half-maximal effect; % of control where 0% means no effect; nearly all actives have a fitted effect of over 65% in size
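HeLa cells stably expressing A3F-eYFP plus Vif, plated and incubated overnight at 37 deg C, then exposed to compounds overnight at 37 deg C. Blocked degradation read as raised yellow fluorescence (Ex 488/Em 500-530).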
Giardia killer – Small Molecules that selectively kill Giardia lamblia: qHTS | 0.15% of 340,000 active | activity change, % at 7.66 µM, hits read low | Giardia lamblia trophozoite viability; in the data active = activity change below about -80%; inconclusive = between about -30% and that limit;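 note: parasites exposed to compound for two days anaerobically before the ATP read; % is set by controls: 0 for no effect and ±100 for the full control effect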
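ATP-content bioluminescence gauges trophozoite survival. Cells (100/well) receive compound and incubate anaerobically for 48 hrs at 37 deg C; detection reagent follows for 15-30 min at room temperature.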
MCF10A rereplic – A quantitative high throughput screen for small molecules that induce DNA re-replication in MCF 10a normal breast cells; Potency, µM (titrated, usually from 46.1 µM), for the others: top-dose activity, positive = re-replication, usual class: activators; 2.9% of 350,000 active; MCF 10A DNA re-replication, Hoechst nuclear intensity, 48 h; note: potency is the fitted concentration of half-maximal effect; % of control where 0% means no effect; nearly all actives have a fitted effect of over 50% in size
An asterisk follows results filed as active; ? = inconclusive; . = not tested or not shown; [ ] = remark or other dose. Unless noted, calls come from the whole dose curve; as a rule, active = well fitted curve in the direction sought with a large enough effect; inconclusive = small, poorly fitted or top-dose-only effect, or another doubt; inactive = no such curve, though single readings can be large; an effect the other way counts as inactive or inconclusive.

SMILES	SW480 rereplic	IL1B secr inh	Vif-APOBEC3G blk	Vif-APOBEC3F blk	Giardia killer	MCF10A rereplic
CCCN(CCC)c1ccc(/C=C/c2sc3ccccc3[n+]2CCCCI)cc1	.	.	-26.3%	.	.	.
CCOc1ccc(NC(=NCc2ccc3c(c2)OCO3)SC2CC(=O)N(c3ccc(OCC)cc3)C2=O)cc1 (centres undefined)	15.9%	46.1	-9.3%	0.1%	0.4	20.6µM*
CCN(CC)S(=O)(=O)c1ccc(Cc2ncc(C(F)(F)F)cc2Cl)s1	-2.6%	-58.4*	0.1%	4.2%	14.5	4.0%
CCOC1(OCC)C(c2ccc(Cl)cc2)C(C#N)(C#N)C1(OCC)OCC (centres undefined)	?	-57.3*	-19.9%	-4.4%	-17.4	?
Cc1ccc(C)c(NC(=O)CSc2nc3c([nH]c4ccccc43)c(=O)n2-c2ccc(F)cc2)c1	.	.	-3.4%	-4.4%	.	.
O=C(C#Cc1ccccc1)c1ccc([N+](=O)[O-])cc1	13µM*	-96.6*	-3.9%	8.8%	5.8	?
COC(=O)/C=C/c1ccsc1NC(C)=O	9.2µM*	8.7	-0.5%	-7.5%	-14.0	1.2%
CCCCn1c(N)c(N(Cc2ccccc2OC)C(=O)C(C)Oc2ccc(F)cc2)c(=O)[nH]c1=O (centres undefined)	-4.7%	-16.7	3.0%	4.2%	-2.5	0.2%
CSc1cccc(NC(=S)N2CCC(N(C)C3CCCCCC3)CC2)c1	1.5%	-61.6*	-0.3%	0.9%	38.5	-10.2%
CNC(=O)OCc1nc(SSC(C)(C)C)n(C)c1COC(=O)NC	4.11µM*	-100.0*	-26.2%	?	22.7	2.91µM*
N#CCSc1nnc(-c2sc3ccccc3c2Cl)o1	?	-93.5*	-2.0%	-15.8%	-14.8	?
CCOc1cc2nc(-c3ccc(OC)c(OC)c3)nc(NCCCN3CCOCC3)c2cc1OC	?	-60.4*	4.6%	2.9%	6.2	11.6µM*
O=C1c2ccccc2NC(c2ccc(Br)s2)N1O (centres undefined)	23.1%	23.0	1.2%	4.4%	7.3	23.1µM*
CN(C)CCNC(=O)CNC(=S)N(Cc1ccccc1)Cc1cccnc1	-2.8%	9.6	3.3%	15.3%	-5.3	-6.6%
COc1ccc(C#Cc2ccc3c(=O)c4ccccc4n(C)c3c2)cc1	?	33.7	0.7%	0.2%	-8.7	?
O=C(CSc1cccc(C(F)(F)F)c1)N1CCN(S(=O)(=O)c2ccccc2)CC1	?	-55.3*	2.2%	0.9%	9.5	-1.8%
CCOC(=O)c1c(C)oc2c1c(C=NCCO)c(O)c1ccccc12	10.8%	-111.5*	-12.4%	-29.2%	21.4	?
CCOC(=O)c1c(-c2ccccc2)[nH]c2ccc(O)cc12	-6.5%	-54.9*	-5.9%	0.0%	10.0	4.8%
COc1cc(S(=O)(=O)N2CCC(O)(c3cccc(C(F)(F)F)c3)CC2)ccc1-n1cnnn1	?	0.2	-12.0%	-11.8%	8.6	7.31µM*
Nc1c(Br)cc(C=O)cc1Br	.	.	1.5%	.	.	.
O=C(Cc1ccc(Cl)cc1Cl)Nc1ccc(OC(F)F)c(Cl)c1	2.3%	-11.4	0.8%	11.1%	8.6	?
CC(Sc1nnc(Cc2cccs2)n1C1CCCCC1)C(=O)N1CCc2ccccc21 (centres undefined)	-5.9%[9.22 µM]	-66.8*	-2.7%	.	11.3	?
COc1ccc(NC(=O)c2cc(-c3cc(Cl)ccc3OC)n[nH]2)cc1OC	.	-64.7*	-8.0%	.	.	.
Cc1ccc(C(=O)NNC(=O)CSc2nnc3c(n2)[nH]c2ccc(C)cc23)cc1	1.6%	30.8	-1.4%	5.1%	3.2	-4.5%
O=c1[nH]c(C2CCN(S(=O)(=O)c3ccccc3C(F)(F)F)CC2)nc2c1nnn2Cc1ccccc1	-0.4%	-50.7*	-1.7%	9.6%	31.7	?
SMILES	SW480 rereplic	IL1B secr inh	Vif-APOBEC3G blk	Vif-APOBEC3F blk	Giardia killer	MCF10A rereplic
O=C1/C(=C/c2ccccn2)COc2ccccc21	?	8.7	-1.7%	8.2%	4.8	?
CCN1C(=O)CSC1=NC12CC3CC(CC(C3)C1)C2	1.3%	-65.8*	-1.5%	-17.3%	-1.5	4.8%
ICC[n+]1csc2ccccc21	.	.	-4.4%	.	.	.
CCc1ccc(NC(=O)CSc2c(C)cnc3c2c(=O)n(C)c(=O)n3C)cc1	.	.	1.5%	0.1%	.	.
O=S(=O)(Nc1cccc(-c2ccc(N3CCCCC3)nn2)c1)c1ccc(Cl)s1	.	.	-1.4%	-1.6%	.	.
Cc1cccc(-c2noc(CN(C(C)C)S(=O)(=O)c3ccc(Br)cc3)n2)c1	.	.	0.0%	1.7%	.	.
COc1cc(NC(=O)C2CCN(S(=O)(=O)c3c(C)noc3/C=C/c3cccs3)CC2)cc(OC)c1	.	.	-3.4%	-1.3%	.	.
O=C(NC1CCCCC1)c1nn2c(C(F)(F)F)cc(-c3ccco3)nc2c1Br	-3.3%	0.1	-6.8%	?	2.1	-8.2%
CC1N(C)c2cc(NC(=O)c3cccs3)c(P(=O)(Nc3ccc([N+](=O)[O-])cc3)N3CCOCC3)cc2C1(C)C (centres undefined)	14.3%	-57.9*	-13.0%	9.1%	12.2	-9.5%
CCCCCCn1c(=O)c(-c2ccccc2)c(O)c2ccccc21	-5.9%	10.1	-1.9%	-4.1%	4.5	2.4%
Cc1cc(C(=O)c2ccccc2)c(NC(=O)CCl)s1	?	-100.4*	-17.7%	5.4%	7.3	?
Cc1ccc(CN2CCC(C(=O)Nc3cccc(-c4cccc(F)c4)c3)CC2)o1	-2.1%	-0.8	4.1%	4.1%	-5.7	-2.6%
CCCCCCCCCC[n+]1cc(Br)cc(Br)c1	.	.	-8.8%	.	.	.
S=C(NCc1ccco1)N1CCN(c2nc(-c3ccccc3)cs2)CC1	-0.8%	-73.0*	-0.6%	1.1%	-5.5	6.9%
CCOC(=O)N1CCN(S(=O)(=O)c2ccc(F)c(C(=O)Nc3ccc(C(C)C)cc3)c2)CC1	8.3%	0.6	1.9%	8.1%	15.8	18.5%
Cc1ccc(-c2csc(N(C)C(=O)c3c(C)nn(-c4ccccc4)c3Cl)n2)cc1	-4.8%	21.2	-0.4%	-0.5%	-8.5	5.8µM*
Cc1cc2oc(=O)cc(C)c2cc1NC(=O)CCC(=O)O	-3.2%	23.2	-0.3%	-0.3%	12.9	-0.7%
O=C(N/N=C/c1c[nH]c2ccccc12)c1[nH]c2ccc(Br)cc2c1-c1ccccc1	8.2µM*	150.6	?	-6.6%	11.4	?
